The list is not random: actives were taken first. Their share in the collection is about 2.2%.
M4 PAM: potentiates acetylcholine response at human M4 receptor | P08173 | CHO-K1 hM4/Gqi5, Fluo-8 calcium fluorescence, ACh EC20; 0% = ACh EC20, 100% = maximal ACh | activation, % at 3 µM | actives 0.4% (n = 360,000);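 active = activation above its plate's cutoff, the mean activation of sample wells plus 3 SD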
Target sequence (P08173 whole entry, looked up): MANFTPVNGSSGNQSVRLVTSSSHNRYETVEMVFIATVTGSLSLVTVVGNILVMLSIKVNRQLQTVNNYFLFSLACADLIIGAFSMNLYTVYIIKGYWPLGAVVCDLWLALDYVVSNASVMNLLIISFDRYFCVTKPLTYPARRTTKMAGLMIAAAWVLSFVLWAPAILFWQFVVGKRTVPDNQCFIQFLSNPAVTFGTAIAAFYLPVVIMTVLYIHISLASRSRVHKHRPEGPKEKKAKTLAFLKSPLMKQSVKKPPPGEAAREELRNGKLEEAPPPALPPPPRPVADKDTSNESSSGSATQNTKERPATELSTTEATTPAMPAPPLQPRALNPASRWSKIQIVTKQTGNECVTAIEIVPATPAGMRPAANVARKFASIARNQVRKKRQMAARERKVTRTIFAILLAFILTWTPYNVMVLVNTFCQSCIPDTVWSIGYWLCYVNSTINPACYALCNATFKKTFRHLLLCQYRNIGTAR
M1 antag: antagonists of human M1 muscarinic receptor; inhibition, % at 3 µM; actives 1.3% (n = 360,000); P11229; CHO-K1 hM1, Fluo-8 calcium fluorescence, ACh EC80 antagonist;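 active = percent inhibition above its own plate's cutoff, namely the mean of that plate's compound wells plus 3 SD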;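 also: peak over basal fluorescence ratio during 140 s after agonist addition; 0% = ACh EC80 plus DMSO and 100% = DMSO alone without agonist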
M4 antag: CHRM4 antagonism in calcium assay; P08173; CHO-hM4 cells, ACh EC80, Fluo-8 calcium fluorescence; inhibition, % at 3 µM; actives 0.73% (n = 360,000); AID 624125;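 active = inhibition above its plate's cutoff, the mean inhibition of sample wells plus 3 SD, cut at about 27% in these data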;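 also: 0% = acetylcholine EC80 with DMSO and 100% = DMSO without agonist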
CHRM1 agonist: human M1 muscarinic receptor agonism; P11229; CHO-K1 hM1, Fluo-8 calcium fluorescence, agonist mode; 0% DMSO, 100% acetylcholine EC100; activation, % at 3 µM; actives 0.33% (n = 360,000); AID 588814;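 active = activation above the run's mean compound activation plus 3 SD, cut at about 16% in these data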;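 also: peak over basal fluorescence ratio within a 140 s kinetic read after compound addition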
CHRM4 agonist: agonists of human muscarinic M4 receptor (CHRM4) | P08173 | CHO-K1 hM4/Gqi5, Fluo-8 calcium fluorescence; vehicle 0%, full acetylcholine response 100% | activation, % at 3 µM | actives 0.14% (n = 360,000) | AID 624127;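 active = activation above the run mean over all test wells plus 3 SD, cut at about 32% in these data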;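 also: peak over basal fluorescence ratio per well then scaled between controls; 0% = DMSO wells and 100% = acetylcholine at EC100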
CHRM1 PAM: human CHRM1 positive allosteric modulation. P11229. actives 0.088% (n = 360,000). CHO-K1 hM1, Fluo-8 calcium fluorescence, ACh EC20; 0% = ACh EC20, 100% = maximal ACh. activation, % at 3 µM; in the data active = activation above about 19%, passing the limit was not always enough
An asterisk follows results filed as active.

SMILES	M4 PAM	M1 antag	M4 antag	CHRM1 agonist	CHRM4 agonist	CHRM1 PAM
CCOC(=O)N1CCN(C(=O)c2ccc(NC(=O)c3ccc(C)cc3)cc2)CC1	31*	-6	-11	-3	0	10
CC(C)C(=O)Nc1cccc(NC(=O)c2cc3ccccc3o2)c1	-8	10	6	-2	6	-8
CC(=O)N(C1CC(C)C(C#N)(C#N)C1(C#N)C#N)N(C)C (stereo not given)	1	-2	10	-4	0	4
CCCc1nnc(NC(=O)CCC(=O)N2CCN(Cc3ccc(F)cc3)CC2)s1	1	-7	-14	1	3	7
Cn1c(=O)c(NC(=O)c2ccccc2)c2n(c1=S)CCCCC2	4	-13	7	-2	1	11
Cc1cc(C(=O)CSc2ncnc3ccccc23)c(C)n1C1CC1	-5	7	12	-1	11	-7
O=C(NCCc1ccc(Cl)cc1)C1CCCN(c2ncnc3c2nc2n3CCCCC2)C1 (stereo not given)	0	-1	-9	-5	2	0
Cc1cc(Cl)c(S(=O)(=O)N2CCCCCC2)cc1OCC(=O)NC1CCCCC1	-2	6	7	-2	6	0
CC(C)Nc1nc2n(c(=O)n1)CCN2C(C)C	4	-8	-2	-2	-1	1
CN(C)CCC1Sc2ccccc2Oc2ccccc21 (stereo not given)	-10	48*	-3	-4	3	-22
CC(=O)c1cn(CCOc2ccccc2C)c2ccccc12	-12	33*	26	1	14	-12
O=c1c(-c2ccccc2)c(O)c2cccc3c2n1CCC3	17*	-15	-15	-4	0	0
CC(C)CN(CCNC(=O)CC1Oc2ccccc2NC1=O)CC(C)C (stereo not given)	4	1	-6	-13	1	-8
CCCC#Cc1cnc2c(c1)C(=O)N([C@H](C)CO)C[C@@H](C)[C@H](CN(C)S(=O)(=O)c1cccc(OC)c1)O2	-2	7	-29	-7	15	-11
COc1cc(CNCCc2ccccc2)ccc1OCC(N)=O	4	-2	0	-8	0	0
CC(C)C[C@H]1CNC(=S)N1CC1CCN(CCCC2CCCC2)CC1	-14	75*	34*	-11	1	-31
C1=C(CCNc2ncnc3c2[nH]c2ccccc23)CCCC1	-13	22	32*	-4	14	-13
Cc1ccsc1/C=C/C1=Cc2c(sc(NC(=O)CSc3n[nH]c(N)n3)c2C#N)C(C)(C)C1	1	12	12	-2	2	1
Cc1ncoc1C(=O)Nc1cccc(Cl)c1	18	7	-4	8	2	15
CCCCCCCC(O)CC(CC1CCCCC1)C(=O)NN (stereo not given)	34*	-18	15	1	1	15
COc1ccc2[nH]c(=O)c(CN(Cc3cccs3)S(=O)(=O)c3c(C)ccc4nsnc34)cc2c1	-25	45*	32*	1	17	-14
COc1ccccc1OCc1ccc(C(=O)NC(C)(C)C)o1	-1	0	6	1	4	2
OC(C#CCN1CCCCC1)(c1ccccc1)c1ccccc1	-18	100*	100*	-8	2	-26
Cc1csc(C(=O)O)c1-c1c(C)csc1C(=O)O	23*	-10	-6	-1	1	16
COc1ccc([N+](=O)[O-])cc1NC(=S)NC(NC(=O)C(c1ccccc1)c1ccccc1)C(Cl)(Cl)Cl (stereo not given)	-5	4	27*	-2	5	-1
SMILES	M4 PAM	M1 antag	M4 antag	CHRM1 agonist	CHRM4 agonist	CHRM1 PAM
COc1cc([N+](=O)[O-])ccc1NC(=O)CCCOc1cccc(C)c1	-7	-4	-6	-3	-1	0
CCOC(=O)C1CCN(CCCSc2ccc(Cl)cc2)CC1	-13	28*	15	-11	1	-19
Cc1cc(C)c2cc3c(N)c(C(=O)N4CCOCC4)sc3nc2c1	15	-7	-12	-8	0	10
c1ccc(Cc2noc(CN3CCC(CN4CCOCC4)CC3)n2)cc1	1	19	2	-8	1	-12
O=C(NCC(=O)N1CCOCC1)c1ccc(Br)o1	-1	0	-11	4	0	16
O=c1[nH]c(CN2CCN(S(=O)(=O)/C=C/c3ccccc3)CC2)nc2cc(Cl)ccc12	-4	-1	4	-2	5	2
CC(C)CC(=O)Nc1cccc(C(=O)Nc2ccccc2C(=O)O)c1	30*	-14	-22	1	-2	4
CCN1CCN(CCNC(=O)c2ccc(/C=C3\Sc4ccccc4N(Cc4ccccc4F)C3=O)cc2)CC1	-40	47*	7	-1	22	-23
C[C@]12CCC(=O)C=C1CC[C@@H]1[C@@H]2CC[C@@]2(C)[C@H]1CC[C@@]21CCC(=O)O1	-20	31*	30*	-8	6	-21
CCOC(=O)C(C)Sc1nc(-c2ccccc2)nc2ccccc12 (stereo not given)	-1	6	-11	-1	1	-5
O=C(CCc1ccccc1)c1ccc2c(c1)OCCCO2	-4	-8	11	-6	-2	-2
CCN(CCCC(=O)c1ccc(F)cc1)CCc1ccccc1	-15	59*	23	-10	2	-26
O=[N+]([O-])c1ccc(N2CCN(C(=S)NCc3ccc(Cl)cc3)CC2)cc1	-19	37*	20	0	14	-10
CC(=O)Nc1c(O)nc(SCC(=O)N2CCCCC2)[nH]c1=O	23*	-19	-7	8	1	26*
OC(CNCCc1ccccc1)c1ccccc1 (stereo not given)	2	4	1	6	0	-2
CCCCCn1c(-c2ccco2)nc2nc3ccccc3nc21	0	-10	-6	-1	3	8
CC1CCN(C(C)C(=O)Nc2cc(S(=O)(=O)N3CCCCC3)ccc2Cl)CC1 (stereo not given)	2	-8	2	-3	-2	2
N#C/C(=C/c1ccc(N2CCCCC2)o1)c1cccc(F)c1	3	-2	-9	-3	4	4
O=C(CNC(=O)c1ccccc1F)OCc1nc2ccccc2s1	15	-2	-3	-3	1	5

Bioassay records (PubChem)
